Here are results for 14 molecules from PubChem BioAssay (NCI).

This is part of a sample that, as a whole, favours compounds with a hit. Of some 83,000 tested, about 20% had one in any assay.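 Activity criterion: percent growth below 10, measured after cells in 96-well plates were exposed to a single compound concentration for 48 hours.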 Unmarked numbers belong to inactive results. Active and inactive are the calls of the source.

Some test systems named below: DU-145 prostate; K-562 leukemia; MALME-3M melanoma; MDA-MB-231 breast; RXF 393 renal; SF-268 CNS; SF-295 CNS; SF-539 CNS; UACC-257 melanoma; M14 melanoma.
What all share (assay): NCI-60 one-dose screen, 48 h (100 = growth as untreated, 0 = no growth, -100 = all killed)
Holding throughout (conditions): 10 µM unless noted

Regarding `COc1ccc2ncccc2c1Cc1c(OC)ccc2ncccc12`, the growth in the test with DU-145 prostate was 91.5%; with K-562 leukemia it was 21.5%; with MALME-3M melanoma, 55.9%; in the test on MDA-MB-231 breast, 71.1%; with RXF 393 renal, 82.1%; in the test with SF-268 CNS, 84.2%. The growth in the test on SF-295 CNS is 63.9%; in the test on SF-539 CNS it was 75%; with UACC-257 melanoma it was 68.2%; in the test on M14 melanoma, 56.5%.
In the case of `Oc1c(Cl)cc(Cl)c(Cl)c1Cc1c(O)c(Cl)cc(Cl)c1Cl`, the growth was 28.2% in the test on DU-145 prostate; 4.84% (active) in the test with K-562 leukemia; -21.1% (active) in the test on MALME-3M melanoma; -13.5% (active) with MDA-MB-231 breast; 15.1% in the test on RXF 393 renal; 17.5% in the test on SF-268 CNS. For the same molecule, the growth was -42.4% (active) in the test on SF-295 CNS, 21.4% in the test with SF-539 CNS, 9.73% (active) with UACC-257 melanoma and 16.3% in the test on M14 melanoma.
On to `CC(C)Sc1nc(-c2ccc(Br)cc2)c(C#N)c(N2CCCCC2)n1`, for which the growth in the test with DU-145 prostate is 109%; in the test with K-562 leukemia, 116%; with MALME-3M melanoma, 94.1%; in the test on MDA-MB-231 breast, 90.9%; in the test on RXF 393 renal it was 110%; in the test on SF-268 CNS, 103%. Also, the growth was 96.7% with SF-295 CNS, 104% in the test with SF-539 CNS, 109% in the test with UACC-257 melanoma and 104% with M14 melanoma.
With `CCOC(=O)/C(=C/CC/C(C)=C/CC/C(C)=C/CCc1ccoc1)CC(=O)N1CCCCC1`, the growth with DU-145 prostate is 62.8%; with K-562 leukemia it was 18.1%; in the test on MALME-3M melanoma it was 15.2%; in the test on MDA-MB-231 breast, -21.9% (active); in the test with RXF 393 renal, 77.8%; in the test on SF-268 CNS, 66.4%. In addition, the growth with SF-295 CNS is 33%; with SF-539 CNS it was 76.3%; with UACC-257 melanoma, 12.7%; in the test with M14 melanoma, 31.4%.
As to `CCn1cnc(C[C@H](NC(=O)[C@H](CCCCNC(=O)Nc2cc(C(F)(F)F)cc(C(F)(F)F)c2)NC(=O)Nc2cc(C(F)(F)F)cc(C(F)(F)F)c2)C(=O)OC)c1`, the growth with DU-145 prostate was -69.5% [100 µM] (active); in the test with K-562 leukemia, -80.2% [100 µM] (active); in the test on MALME-3M melanoma, -69.6% [100 µM] (active); with MDA-MB-231 breast it was -100% [100 µM] (active); in the test on RXF 393 renal, -47.2% [100 µM] (active); in the test with SF-268 CNS, -53.5% [100 µM] (active). The growth in the test on SF-295 CNS was -97.4% [100 µM] (active); in the test with SF-539 CNS, -66.4% [100 µM] (active); in the test with UACC-257 melanoma, -59.1% [100 µM] (active); in the test on M14 melanoma, -97.4% [100 µM] (active).
`CC1(C)CC2(C)CC(=O)C1C(C(=O)O)C2C(=O)O` (stereo not given): the growth is 120% in the test with DU-145 prostate; 104% with K-562 leukemia; 110% in the test on MALME-3M melanoma; 107% in the test with MDA-MB-231 breast; 103% with RXF 393 renal; 105% in the test with SF-268 CNS. Further, the growth is 105% in the test on SF-295 CNS, 108% with SF-539 CNS, 107% with UACC-257 melanoma and 119% in the test on M14 melanoma.
Take `O=C(/C=C/c1cccc(O)c1)c1cccc(-n2cc(-c3ccccc3)[nH]c2=O)c1`: the growth in the test on DU-145 prostate was -16.9% (active); with K-562 leukemia, 1.71% (active); in the test with MALME-3M melanoma it was 0.0704% (active); with MDA-MB-231 breast it was -5.57% (active); in the test with RXF 393 renal, -62.4% (active); with SF-268 CNS, 7.61% (active). In addition, the growth was 64.8% in the test on SF-295 CNS, -27.4% (active) in the test with SF-539 CNS, 95.6% with UACC-257 melanoma and 64.5% in the test with M14 melanoma.
Take `C#C[C@]1(O)CCC2C3CCc4cc(O)ccc4C3CC[C@@]21C` (stereo not given in full): the growth is 60.8% in the test on DU-145 prostate; 12.7% with K-562 leukemia; 43% in the test on MALME-3M melanoma; 66.7% in the test with MDA-MB-231 breast; 51.5% in the test with RXF 393 renal; 47.7% in the test on SF-268 CNS. Further, the growth in the test with SF-295 CNS was 22.6%; in the test on SF-539 CNS it was 21%; in the test with UACC-257 melanoma, 75.2%; with M14 melanoma, 20.4%.
As to `COc1ccc2c(c1)c(CC(=O)[Se]C)c(C)n2C(=O)c1ccc(Cl)cc1`, the growth was -7.9% (active) with DU-145 prostate; 29.8% with K-562 leukemia; -41.9% (active) in the test on MALME-3M melanoma; 44.4% in the test with MDA-MB-231 breast; 4.4% (active) in the test with RXF 393 renal; -26.5% (active) in the test with SF-268 CNS. For the same molecule, the growth in the test on SF-295 CNS is 12.7%; in the test with SF-539 CNS, -17.4% (active); in the test with UACC-257 melanoma, 3.77% (active); with M14 melanoma, -13.9% (active).
Regarding `CCCCCCCC[Si](OCC)(OCC)OCC`, the growth is 105% with DU-145 prostate; 99.2% in the test with K-562 leukemia; 91.6% with MALME-3M melanoma; 104% in the test on MDA-MB-231 breast; 104% in the test on RXF 393 renal; 104% in the test on SF-268 CNS. Moreover, the growth in the test with SF-295 CNS was 111%; in the test with SF-539 CNS, 98.8%; in the test with UACC-257 melanoma it was 114%; in the test with M14 melanoma, 98.7%.
As to `COP(=O)(OC)C(c1ccccc1)(c1ccccc1)c1ccccc1`, the growth in the test on DU-145 prostate was 112%; with K-562 leukemia, 80.7%; in the test on MALME-3M melanoma, 103%; with MDA-MB-231 breast, 90.2%; with RXF 393 renal, 36.9%; in the test with SF-268 CNS, 120%. In addition, the growth in the test on SF-295 CNS is 60%; with SF-539 CNS, 95.9%; in the test with UACC-257 melanoma, 82.1%; in the test on M14 melanoma, 98.7%.
Turning to `C[C@@H]1C[C@@H]([C@@H](CC2CC(=O)NC(=O)C2)OC(=O)CC(=O)c2ccccc2)C(=O)[C@@H](C)C1`, the growth in the test on DU-145 prostate was 11.8%; with K-562 leukemia, 17.7%; in the test on MALME-3M melanoma it was -0.912% (active); in the test on MDA-MB-231 breast, 17.5%; with RXF 393 renal, -13.7% (active); in the test on SF-268 CNS, 15.6%. Moreover, the growth in the test with SF-295 CNS is 4.68% (active); with SF-539 CNS, 5.1% (active); in the test on UACC-257 melanoma, -4.59% (active); in the test on M14 melanoma, 10.9%.
Regarding `COc1cnc2c(c1)C(=O)c1c-2n(CCCN2CCOCC2)c(=O)c2cc(F)ccc12`, the growth with DU-145 prostate was 3.8% (active); in the test with K-562 leukemia it was 12.4%; in the test with MALME-3M melanoma, -31.8% (active); in the test on MDA-MB-231 breast, 40.6%; with RXF 393 renal it was -30.1% (active); in the test with SF-268 CNS, 3.55% (active). Further, the growth is -21.1% (active) with SF-295 CNS, -61.4% (active) with SF-539 CNS, -10.6% (active) in the test on UACC-257 melanoma and 0.95% (active) with M14 melanoma.
Consider `CCCCc1n(Cc2ccc3ccccc3c2)cc[n+]1Cc1ccc2ccccc2c1`, for which the growth was 13.6% with DU-145 prostate; -17.9% (active) in the test with K-562 leukemia; -52.8% (active) with MALME-3M melanoma; -92.9% (active) in the test on MDA-MB-231 breast; -42.7% (active) with RXF 393 renal; -12.6% (active) in the test on SF-268 CNS. Further, the growth is -14.1% (active) in the test on SF-295 CNS, -4.06% (active) in the test on SF-539 CNS, -33.8% (active) in the test on UACC-257 melanoma and -75.2% (active) with M14 melanoma.
